Reference: PubChem BioAssay (NCI)
This is part of a sample that, as a whole, favours compounds with a hit. Of some 83,000 tested, about 20% had one in any assay.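 Note: values are percent growth. 100 is the growth of untreated cells, values between 100 and 0 indicate rising inhibition; between -100 and 0 indicates cell death.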 Values without a mark were called inactive. Activity calls are given as the source filed them. How the source made its calls: active means growth percent below 10; inactive means the rest.

Tests used:
Assay in all cases: NCI-60 one-dose screen, 48 h (100 = growth as untreated, 0 = no growth, -100 = all killed)
Settings in all cases: 10 µM
NCI-H23 lung = test system: NCI-H23 lung
NCI-H226 lung = test system: NCI-H226 lung
NCI-H322M lung = test system: NCI-H322M lung
HOP-62 NSCLC = test system: HOP-62 NSCLC
NCI-H460 lung = test system: NCI-H460 lung
HOP-92 NSCLC = test system: HOP-92 NSCLC
NCI-H522 lung = test system: NCI-H522 lung
A549/ATCC NSCLC = test system: A549/ATCC NSCLC
786-0 renal = test system: 786-0 renal
COLO 205 colon = test system: COLO 205 colon
DU-145 prostate = test system: DU-145 prostate
MALME-3M melanoma = test system: MALME-3M melanoma
MDA-MB-231 breast = test system: MDA-MB-231 breast
RXF 393 renal = test system: RXF 393 renal
SF-268 CNS = test system: SF-268 CNS
SF-295 CNS = test system: SF-295 CNS
SF-539 CNS = test system: SF-539 CNS
UACC-257 melanoma = test system: UACC-257 melanoma
M14 melanoma = test system: M14 melanoma
K-562 leukemia = test system: K-562 leukemia

SMILES | growth (NCI-H23 lung) | growth (NCI-H226 lung) | growth (NCI-H322M lung) | growth (HOP-62 NSCLC) | growth (NCI-H460 lung) | growth (HOP-92 NSCLC) | growth (NCI-H522 lung) | growth (A549/ATCC NSCLC) | growth (786-0 renal) | growth (COLO 205 colon) | growth (DU-145 prostate) | growth (MALME-3M melanoma) | growth (MDA-MB-231 breast) | growth (RXF 393 renal) | growth (SF-268 CNS) | growth (SF-295 CNS) | growth (SF-539 CNS) | growth (UACC-257 melanoma) | growth (M14 melanoma) | growth (K-562 leukemia)
CN1CCN(c2ccc(Nc3nc(NCCCNC(=O)c4ccc(F)cc4)c4sccc4n3)cc2)CC1 | 74.8% | 81.2% | 79.9% | 92.5% | 62.5% | 56.8% | 87.5% | 56.3% | -4.91% (active) | 90.3% | 75.5% | -72.3% (active) | 58.1% | 10.8% | 74.6% | 79.9% | -90% (active) | -26.7% (active) | -7% (active) | –
CC(=O)Nc1nc(-c2ccc(N3CCN(C)CC3)c(NS(=O)(=O)c3ccc(C(F)(F)F)cc3)c2)cs1 | 55.8% | 40.1% | 88.2% | 63.7% | 31.3% | 9.58% (active) | 11.4% | 55.5% | -62.5% (active) | 36% | 23.3% | 38.1% | 24.2% | -47% (active) | 41.1% | 46% | -86.4% (active) | 49.5% | -3.51% (active) | –
CCCS(=O)(=O)c1oc(-c2ccc(F)cc2)nc1S(=O)(=O)c1ccc(F)cc1 | -42.1% (active) | 64.7% | 89.8% | 84% | 61.7% | -80.6% (active) | -92.9% (active) | 82.5% | -52.2% (active) | -92.1% (active) | -85.8% (active) | -98.8% (active) | -91.9% (active) | -97.5% (active) | 52.2% | 78.2% | -94.2% (active) | -30.9% (active) | -37.5% (active) | –
C=C(C)[C@@H]1CC[C@]2(COP(=O)(OCC)OCC)CC[C@]3(C)[C@H](CC[C@@H]4[C@@](C)(CCCN)[C@H](C(=C)C)CC[C@]43C)[C@@H]12 | 23.3% | 29% | 62.1% | 53.5% | 8.95% (active) | 25.2% | 19.6% | 21.5% | 20.4% | 29.7% | 38% | 15.7% | 21.9% | 6.32% (active) | 42% | 24.7% | 19% | 20.5% | 18.2% | –
CC(=C(c1ccc(OCCCN(C)C)cc1)c1ccc(OCCCN(C)C)cc1)c1ccccc1 | -97.9% (active) | -81.5% (active) | -100% (active) | -90.5% (active) | 3.15% (active) | -76.4% (active) | -84.6% (active) | -73.1% (active) | -44% (active) | -85.9% (active) | -100% (active) | -98.6% (active) | -99.6% (active) | -96.7% (active) | -80.4% (active) | -92.8% (active) | -100% (active) | -88% (active) | -56.9% (active) | –
Cc1ccc(-c2cc(-c3cc4ccccc4nc3Cl)[nH]c(=S)n2)cc1 | 71.5% | 74.2% | 81.7% | 90.1% | 83.3% | 44.7% | 37.8% | 85.5% | 74.3% | 89.5% | 63.7% | 46% | – | 28.1% | 77.8% | 45.1% | 55.7% | 66.5% | 15.9% | 18.6%
CC(C)C(=O)Nc1ccc(C(=O)NC(=S)Nc2ccc(C(=O)O)cc2)cc1 | 101% | 95.6% | 105% | 102% | 102% | 108% | 90.6% | 110% | 102% | 105% | 110% | 97% | 104% | 111% | 93.9% | 95.3% | 95.3% | 128% | 105% | –
COc1ccc2nc(Cl)c(-c3cc(-c4ccccc4)nc(=O)[nH]3)cc2c1 | 57.9% | 60.8% | 78.1% | 69.9% | 18% | 55.2% | 66.9% | 77.4% | 57.8% | 92.9% | 26.1% | 83.3% | – | 58.5% | 60.2% | 64.4% | 11.3% | 105% | 81.9% | 4.96% (active)
C=C1CC[C@H](C(=C)C)[C@H]2C=C(C)C(=O)C3=C(C(=O)[C@@](C)(O)C3)[C@H]12 | -63.9% (active) | -57.8% (active) | -96.9% (active) | -72.7% (active) | -45.6% (active) | -90.8% (active) | -88.6% (active) | -50.4% (active) | 2.21% (active) | -88.7% (active) | -45.4% (active) | -79.1% (active) | -70.1% (active) | -82.7% (active) | -50.1% (active) | -86.4% (active) | -98.4% (active) | -97.3% (active) | -30.3% (active) | –
Cc1ccc(NC(=O)c2ccc(-n3c(=O)[nH]c4ccccc4c3=O)cc2)cc1 | 88.2% | 61% | 99.9% | 82% | 86.3% | 36.5% | 13.8% | 113% | 36.7% | 109% | 102% | 84.8% | 64.6% | 54.3% | 84.4% | 91.9% | 38% | 122% | 101% | –
COC1CC(Cn2cc(COc3ccc4ccc(=O)oc4c3)nn2)C(OCc2ccccc2)C(OCc2ccccc2)C1OCc1ccccc1 (stereo not drawn) | 95.1% | 92.8% | 106% | 98.9% | 113% | 80.3% | 92.4% | 92.3% | 102% | 121% | 101% | 106% | 99.7% | 80.1% | 122% | 102% | 102% | 110% | 102% | –
CCCCCc1ccc(S(=O)(=O)Nc2cc(-c3csc(N(C)C(C)=O)n3)ccc2N2CCN(C)CC2)cc1 | 44.3% | 37.4% | 63.6% | 54.2% | 23.6% | -12.9% (active) | 32.8% | 57.7% | 8.85% (active) | -65.6% (active) | 70.5% | -57.1% (active) | -2.21% (active) | -73.8% (active) | 73.2% | -10.1% (active) | -58.7% (active) | -21.8% (active) | 28.3% | –
